From the supplement of paper PMC8728848
Shown is part of a subset that was picked to be rich in the strongest signals.

Columns and labels:
Test in all cases: glycan array binding signal (z-score within array); higher = stronger binding
Conditions in all cases: glycan notation: IUPAC condensed, linker removed
[1] = target: Fuc(a1-2)Gal(b1-3)GlcNAc(b1-3)GalNAc
Procedure, shortened: (§1)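 Columns mapping to the same glycan were averaged after glycan names were converted to IUPAC-condensed notation. The data come from 3228 arrays in the Consortium for Functional Glycomics database, limited to those with an available protein sequence. Binding is reported as a within-array Z-score averaged across arrays of one protein sequence and across linkers.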

Fuc(a1-2)Gal(b1-4)Glc6S = target: Fuc(a1-2)Gal(b1-4)Glc6S
Procedure, shortened: as §1

[2] = target: Fuc(a1-2)Gal(b1-4)GlcNAc(b1-3)Gal(b1-4)GlcNAc
Procedure, shortened: as §1

[3] = target: Fuc(a1-2)Gal(b1-4)GlcNAc(b1-3)Gal(b1-4)GlcNAc(b1-2)Man(a1-3)[Fuc(a1-2)Gal(b1-4)GlcNAc(b1-3)Gal(b1-4)GlcNAc(b1-2)Man(a1-6)]Man(b1-4)GlcNAc(b1-4)GlcNAc
Procedure, shortened: as §1

[4] = target: Fuc(a1-2)Gal(b1-4)GlcNAc(b1-3)Gal(b1-4)GlcNAc(b1-3)Gal(b1-4)GlcNAc
Procedure, shortened: as §1

[5] = target: Fuc(a1-2)Gal(b1-4)GlcNAc(b1-3)GalNAc
Procedure, shortened: as §1

[6] = target: Fuc(a1-2)[Gal(a1-3)]Gal(b1-4)GlcNAc(b1-3)[Fuc(a1-2)[Gal(a1-3)]Gal(b1-4)GlcNAc(b1-6)]GalNAc
Procedure, shortened: as §1

[7] = target: Fuc(a1-2)[Gal(a1-4)]Gal(b1-4)GalNAc
Procedure, shortened: as §1

[8] = target: Fuc(a1-2)[GalNAc(a1-4)]Gal(b1-4)GlcNAc
Procedure, shortened: as §1

[9] = target: Fuc(a1-3)[Gal(b1-4)]GlcNAc(b1-4)Gal(b1-4)[Fuc(a1-3)]GlcNAc
Procedure, shortened: as §1

Fuc(a1-4)GlcNAc = target: Fuc(a1-4)GlcNAc
Procedure, shortened: as §1

Gal(a1-3)Gal(b1-3)Glc = target: Gal(a1-3)Gal(b1-3)Glc
Procedure, shortened: as §1

[10] = target: Gal(a1-3)Gal(b1-4)GlcNAc(b1-6)GalNAc
Procedure, shortened: as §1

[11] = target: Gal(a1-4)Gal(b1-3)GlcNAc(b1-2)Man(a1-3)[Gal(a1-4)Gal(b1-3)GlcNAc(b1-2)Man(a1-6)]Man(b1-4)GlcNAc(b1-4)GlcNAc
Procedure, shortened: as §1

Gal(a1-4)Gal(b1-4)GlcNAc = target: Gal(a1-4)Gal(b1-4)GlcNAc
Procedure, shortened: as §1

Gal(b1-3)Gal = target: Gal(b1-3)Gal
Procedure, shortened: as §1

Gal(b1-3)Gal(b1-4)GlcNAc = target: Gal(b1-3)Gal(b1-4)GlcNAc
Procedure, shortened: as §1

Gal(b1-3)GalNAc = target: Gal(b1-3)GalNAc
Procedure, shortened: as §1

[12] = target: Gal(b1-3)GalNAc(b1-3)Gal(b1-4)GlcNAc
Procedure, shortened: as §1

[13] = target: Gal(b1-3)GlcNAc(b1-3)GalNAc
Procedure, shortened: as §1

[14] = target: Gal(b1-3)GlcNAc(b1-6)Gal(b1-4)GlcNAc
Procedure, shortened: as §1

[15] = target: Gal(b1-3)[Fuc(a1-4)]GlcNAc(b1-3)Gal(b1-4)[Fuc(a1-3)]GlcNAc
Procedure, shortened: as §1

[16] = target: Gal(b1-4)GalNAc(b1-3)[Fuc(a1-2)]Gal(b1-4)GlcNAc
Procedure, shortened: as §1

Gal(b1-4)Glc6S = target: Gal(b1-4)Glc6S
Procedure, shortened: as §1

[17] = target: Gal(b1-4)GlcNAc(b1-2)[Gal(b1-4)GlcNAc(b1-6)]Man(a1-6)[Gal(b1-4)GlcNAc(b1-2)Man(a1-3)]Man(b1-4)GlcNAc(b1-4)[Fuc(a1-6)]GlcNAc
Procedure, shortened: as §1

[18] = target: Gal(b1-4)GlcNAc(b1-2)[Gal(b1-4)GlcNAc(b1-6)]Man(a1-6)[GlcNAc(b1-4)][Gal(b1-4)GlcNAc(b1-2)Man(a1-3)]Man(b1-4)GlcNAc(b1-4)GlcNAc
Procedure, shortened: as §1

[19] = target: Gal(b1-4)GlcNAc(b1-3)Gal(b1-4)GlcNAc(b1-2)Man(a1-3)[Gal(b1-4)GlcNAc(b1-3)Gal(b1-4)GlcNAc(b1-2)Man(a1-6)]Man(b1-4)GlcNAc(b1-4)GlcNAc
Procedure, shortened: as §1

[20] = target: Gal(b1-4)GlcNAc(b1-3)Gal(b1-4)GlcNAc(b1-3)Gal(b1-4)GlcNAc
Procedure, shortened: as §1

[21] = target: Gal(b1-4)GlcNAc(b1-3)Gal(b1-4)GlcNAc(b1-3)Gal(b1-4)GlcNAc(b1-2)Man(a1-3)[Gal(b1-4)GlcNAc(b1-3)Gal(b1-4)GlcNAc(b1-3)Gal(b1-4)GlcNAc(b1-2)Man(a1-6)]Man(b1-4)GlcNAc(b1-4)[Fuc(a1-6)]GlcNAc
Procedure, shortened: as §1

B1: Gal 7 (Homo sapiens) (protein)
chain: MSNVPHKSSLPEGIRPGTVLRIRGLVPPNASRFHVNLLCGEEGGSDAALHFNPRLDTSEVVFNSKEGGSWGREERGPGVPFGRGQPFEVLIIASDDGFKAVVGDAQYHHFRHRLPLARVRLVEVGGDVQLDSVRIF
With B1 the “glycan array binding signal (z-score)” value [1] was -0.125, the “glycan array binding signal (z-score)” value (Fuc(a1-2)Gal(b1-4)Glc6S) was 0.834 and the “glycan array binding signal (z-score)” value [2] was 5.81. The “glycan array binding signal (z-score)” value [3] was 5.09, the “glycan array binding signal (z-score)” value [4] was 7.12 and the “glycan array binding signal (z-score)” value [5] was 0.082. The “glycan array binding signal (z-score)” value [6] was -0.267, the “glycan array binding signal (z-score)” value [7] was -0.319 and the “glycan array binding signal (z-score)” value [8] was -0.23. For the same binder, the “glycan array binding signal (z-score)” value [9] was -0.214, the “glycan array binding signal (z-score)” value (Fuc(a1-4)GlcNAc) was -0.324 and the “glycan array binding signal (z-score)” value (Gal(a1-3)Gal(b1-3)Glc) was 1.04. For the same binder, the “glycan array binding signal (z-score)” value [10] was -0.147, the “glycan array binding signal (z-score)” value [11] was -0.011 and the “glycan array binding signal (z-score)” value (Gal(a1-4)Gal(b1-4)GlcNAc) was -0.251. For the same binder, the “glycan array binding signal (z-score)” value (Gal(b1-3)Gal) was -0.328, the “glycan array binding signal (z-score)” value (Gal(b1-3)Gal(b1-4)GlcNAc) was -0.341 and the “glycan array binding signal (z-score)” value (Gal(b1-3)GalNAc) was -0.006. The “glycan array binding signal (z-score)” value [12] was 0.962, the “glycan array binding signal (z-score)” value [13] was 0.04 and the “glycan array binding signal (z-score)” value [14] was -0.33. For the same binder, the “glycan array binding signal (z-score)” value [15] was -0.289, the “glycan array binding signal (z-score)” value [16] was -0.367 and the “glycan array binding signal (z-score)” value (Gal(b1-4)Glc6S) was 0.576. The “glycan array binding signal (z-score)” value [17] was 0.141, the “glycan array binding signal (z-score)” value [18] was -0.186 and the “glycan array binding signal (z-score)” value [19] was 2.23. The “glycan array binding signal (z-score)” value [20] was 0.945 and the “glycan array binding signal (z-score)” value [21] was 4.99.
